# Many of the other results were omitted from the sample, so hits are more common in it than they were.
# IDE exosite inh = exo-site inhibitors of human IDE, primary screen, biochemical, fluorescence anisotropy, probe displacement; Insulin-degrading enzyme (Homo sapiens), P14735; purified IDE, FL-6b probe fluorescence polarization; active compounds read low; z-score at 20 µM; 17,000 compounds, 6.3% hits;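 active means z-score of -3 or lower, meaning strong loss of probe binding signal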;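 further: His-tagged human IDE residues 42-1019 made in E. coli with 30 nM FL-6b probe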
# * marks the source's active call; other numbers are inactive results.
SMILES,IDE exosite inh
CN(C)CC#Cc1ccc([C@@H]2[C@@H](CO)N3C(=O)CN(C(=O)c4ccc(F)cc4)C[C@@H]23)cc1,0.55
COc1ccccc1C#Cc1ccc([C@H]2[C@@H](C#N)N(C(=O)C3CCC3)[C@@H]2CO)cc1,-7.8*
CCCC#Cc1ccc([C@H]2[C@@H](CO)N(C(=O)C3CCCC3)[C@H]2C#N)cc1,2.5
C/C=C/c1ccc([C@@H]2[C@@H](CO)N3C(=O)CN(S(=O)(=O)c4ccccc4)C[C@H]23)cc1,-0.13
CN(C)CC(=O)N[C@H]1C=C[C@@H](CC(=O)NCc2ccc(Cl)cc2)O[C@H]1CO,3.2
O=C(C1CCC1)N1CC(=O)N2[C@@H](CO)[C@@H](c3ccc(-c4cccnc4)cc3)[C@@H]2C1,-0.57
CN(C)CC(=O)N[C@H]1CC[C@H](CCNC(=O)C2CCC2)O[C@H]1CO,2.2
COc1ccc(NC(=O)N(C)C[C@@H]2OCCCC[C@@H](C)Oc3ccc(NC(=O)c4ccncc4)cc3C(=O)N([C@H](C)CO)C[C@H]2C)cc1,0.64
COCC#Cc1ccc([C@H]2[C@H]3CN(C(=O)C4CC4)CC(=O)N3[C@H]2CO)cc1,0.41
CNC[C@@H]1OCCCC[C@H](C)Oc2ccc(NC(=O)Nc3ccc(OC)cc3)cc2C(=O)N([C@@H](C)CO)C[C@@H]1C,0.61
CCCNC(=O)N1CC(=O)N2[C@H](C1)[C@@H](c1ccc(C#Cc3cccc(F)c3)cc1)[C@@H]2CO,-3
O=C(c1cccnc1)N1CCCCN2[C@H](C1)[C@H](c1ccc(C#Cc3cccnc3)cc1)[C@@H]2CO,-1.5
CN(C)CC#Cc1ccc([C@H]2[C@H]3CN(C(=O)Cc4cccnc4)CC(=O)N3[C@H]2CO)cc1,0.74
N#C[C@@H]1[C@@H](c2ccccc2-c2ccccc2F)[C@H](CO)N1C(=O)C1CCC1,-1.4
CC(=O)N1CC(=O)N2[C@@H](CO)[C@H](c3ccc(-c4ccccc4)cc3)[C@@H]2C1,1.5
O=C(NC1CCCCC1)N1CC(=O)N2[C@H](CO)[C@H](c3ccc(/C=C/c4ccccc4)cc3)[C@@H]2C1,-10*
O=C1CCC(=O)N[C@@H](c2ccccc2)C/C=C\CCN1,-0.77
O=C(Cc1ccccc1)N1CC(=O)N2[C@H](C1)[C@@H](c1ccc(C#Cc3ccccc3)cc1)[C@@H]2CO,-2.8
O=C(Cc1ccccc1)N1CC(=O)N2[C@H](CO)[C@H](c3ccc(C#CCc4ccccc4)cc3)[C@H]2C1,-4.3*
O=C(C1CCOCC1)N1CC(=O)N2[C@H](CO)[C@@H](c3ccc(C#CCc4ccccc4)cc3)[C@@H]2C1,-0.28
CN(C)CC#Cc1ccc([C@@H]2[C@H](CO)N3C(=O)CN(C(=O)c4cccc(F)c4)C[C@@H]23)cc1,1.2
CN1c2ccc(-c3ccccc3)cc2[C@@H]2[C@@H](CCN2C(=O)NC2CCCCC2)[C@@H]1CO,-0.53
O=C(c1ccc(F)cc1)N1CC(=O)N2[C@@H](CO)[C@H](c3ccc(-c4ccccc4F)cc3)[C@@H]2C1,2.1
OC[C@H]1[C@@H](c2ccc(-c3ccc(F)cc3)cc2)[C@@H]2CN(Cc3ccncc3)CCCCN12,4.7
O=C(C1CCOCC1)N1[C@H](CO)[C@@H](c2ccccc2)C12CN(Cc1cccc(Cl)c1)C2,-0.59
SMILES,IDE exosite inh
COCC(=O)Nc1ccc2c(c1)C(=O)N(C)[C@H]1CC[C@@H](CC(=O)NCCCN(C)C)O[C@H]1CO2,-1.2
O=C(c1ccc(F)cc1)N1CC(=O)N2[C@H](C1)[C@@H](c1ccc(-c3ccccc3)cc1)[C@@H]2CO,0.13
C[C@@H](O)C#Cc1ccc([C@@H]2[C@H](CO)N3CCCCN(S(=O)(=O)Cc4ccccc4)C[C@@H]23)cc1,5.3
Cc1cccc(-c2ccc([C@H]3[C@@H](CO)N4CCCCN(Cc5cccnc5)C[C@H]34)cc2)c1,-6.8*
COc1ccc(NC(=O)N[C@H]2CC[C@H](CCNC(=O)CN3CCOCC3)O[C@H]2CO)cc1,-0.41
O=S(=O)(c1ccccc1F)N1CCCCN2[C@@H](CO)[C@@H](c3ccc(-c4ccccc4)cc3)[C@@H]2C1,0.014
CC(=O)N1[C@@H](CO)[C@H](c2ccccc2)[C@@H]1CN(CC(C)C)C(=O)c1ccccn1,-0.77
CCCC#Cc1ccc([C@@H]2[C@H](CO)N3C(=O)CN(C(=O)NCCC)C[C@@H]23)cc1,1.5
Cc1cccc(-c2ccc([C@@H]3[C@@H](CO)N4C(=O)CN(C(=O)NC5CCCCC5)C[C@@H]34)cc2)c1,-17*
O=C(c1cccnc1)N1CC(=O)N2[C@H](CO)[C@@H](c3ccc(/C=C/c4ccccc4)cc3)[C@@H]2C1,-4.3*
CCNC(=O)C[C@@H]1CC[C@@H]2[C@H](COC[C@@H](O)CN2C(=O)c2ccccn2)O1,-0.52
CN(C)C(=O)c1cccc(-c2ccc(C3[C@@H]4CN(S(=O)(=O)c5cccc(Cl)c5)C[C@H]3N4)cc2)c1 (stereo partly drawn),0.24
C/C=C/c1ccc(C2[C@H]3CNC[C@@H]2N3Cc2ccccc2C(F)(F)F)cc1 (stereo partly drawn),0.72
N#C[C@@H]1[C@H](c2ccc(C#CCC3CCCC3)cc2)[C@@H](CO)N1C(=O)c1ccccn1,1.2
C[C@@H]1CN([C@H](C)CO)C(=O)c2cc(NC(=O)Nc3cccc4ccccc34)ccc2O[C@@H](C)CCCCO[C@@H]1CN(C)S(=O)(=O)c1cn(C)cn1,-7.1*
C[C@H](CO)N1C[C@H](C)[C@@H](CN(C)C(=O)NC2CCCCC2)OCc2ccccc2-c2ccccc2C1=O,-0.096
CN(C)C(=O)c1cccc(-c2ccccc2[C@@H]2[C@H](C#N)N(C(=O)C3CCC3)[C@H]2CO)c1,2.4
COCC(=O)N1CC(=O)N2[C@@H](CO)[C@H](c3ccc(C#CCc4ccccc4)cc3)[C@@H]2C1,-0.16
COCC(=O)N1[C@H](C#N)[C@H](c2ccccc2-c2cccc(C)c2)[C@H]1CO,-0.54
N#C[C@H]1N[C@H](CO)[C@@H]1c1ccc(C2=CCCC2)cc1,0.044
COc1ccc2c3c([nH]c2c1)[C@@H](CO)N(C(C)=O)CC31CCN(C(=O)c2ccc3c(c2)OCO3)CC1,0.18
Cc1cccc(-c2ccc([C@H]3[C@H]4CN(C(=O)NC5CCCCC5)CC(=O)N4[C@H]3CO)cc2)c1,-9.5*
COc1ccc2c3c([nH]c2c1)[C@@H](CO)N(Cc1nccs1)CC31CN(Cc2ccncc2)C1,-3.2*
COc1cccc(CN2[C@@H]3CNC[C@H]2C3c2ccc(-c3ccc(C#N)cc3)cc2)c1 (stereo partly drawn),0.55
COCC#Cc1ccc([C@H]2[C@@H](CO)N3CCCCN(S(=O)(=O)c4ccccc4F)C[C@H]23)cc1,0.25
SMILES,IDE exosite inh
COCC(=O)N1[C@H](CO)[C@@H](c2ccc(-c3ccccc3OC)cc2)C12CN(C(C)=O)C2,-0.3
COc1ccc(-c2ccc([C@H]3[C@@H](CO)N4C(=O)CN(C(=O)C5CCCC5)C[C@@H]34)cc2)cc1,-2.5
CC(C)CC#Cc1ccc([C@@H]2[C@@H](CO)N3C(=O)CN(S(C)(=O)=O)C[C@@H]23)cc1,4.1
O=C(Nc1cc(F)ccc1F)N1CCCCN2[C@H](CO)[C@@H](c3ccc(-c4ccccc4)cc3)[C@@H]2C1,3.2
CN(C)CC#Cc1ccc([C@@H]2[C@H]3CN(C(=O)Cc4cccnc4)CC(=O)N3[C@H]2CO)cc1,1.3
O=C(NC1CCCC1)N1CCCCN2[C@H](C1)[C@H](c1ccc(/C=C/c3ccccc3)cc1)[C@@H]2CO,-13*
CCCC#Cc1ccc([C@H]2[C@@H](CO)N3C(=O)CN(C(=O)Nc4cc(F)ccc4F)C[C@@H]23)cc1,3.7
